Measured values from the supplement of paper PMC10849652.
Of roughly 7,900 targets only a part is listed; those with a hit were picked by preference. About 0.6% of all pairs of compound and target were hits. Unmarked numbers belong to inactive results.

What follows are targets tested with CC(C)(C)Cn1c(N)nc2ccc(-c3[nH]c(C(C)(C)C)nc3-c3ccc(F)cc3)nc21 [ralimetinib] (assay: log2 fold change, soluble protein after heating vs DMSO (PISA); higher = thermal stabilisation; K562 cells, 10 uM, 30 min; active = over 0.2 and 3.5 SD of the protein, either way, in both replicates (recomputed)).
Procedure, shortened: (§1)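 Quantification of soluble protein used TMTpro 16plex LC-MS/MS, with channel sums equalised. Samples were the supernatant after 21,000xg for 90 min of pooled aliquots from K562 cells (2×10^6 cells/mL) treated with 10 μM compound for 30 min, heated for 3 min over 48°C-58°C, and extracted in PBS with 0.5% NP-40 at 4°C. Values, from duplicates, describe thermal stability against control samples on a log2 fold-change scale.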

UniProt O15198, sequence (O15198 whole entry, looked up): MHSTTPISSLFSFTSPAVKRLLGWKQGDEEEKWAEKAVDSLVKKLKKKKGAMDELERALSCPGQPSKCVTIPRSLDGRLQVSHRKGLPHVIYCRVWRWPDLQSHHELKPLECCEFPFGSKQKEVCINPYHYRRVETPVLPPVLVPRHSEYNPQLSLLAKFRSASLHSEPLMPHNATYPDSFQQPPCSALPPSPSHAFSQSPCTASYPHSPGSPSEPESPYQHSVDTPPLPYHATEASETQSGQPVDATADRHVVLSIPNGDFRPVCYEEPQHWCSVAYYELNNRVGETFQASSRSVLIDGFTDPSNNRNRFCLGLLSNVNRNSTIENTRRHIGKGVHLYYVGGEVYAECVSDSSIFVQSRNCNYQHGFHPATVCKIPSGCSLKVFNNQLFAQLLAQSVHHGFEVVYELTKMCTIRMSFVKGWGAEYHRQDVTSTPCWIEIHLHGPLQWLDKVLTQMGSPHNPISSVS
UniProt Q9NYB0, sequence (Q9NYB0 whole entry, looked up): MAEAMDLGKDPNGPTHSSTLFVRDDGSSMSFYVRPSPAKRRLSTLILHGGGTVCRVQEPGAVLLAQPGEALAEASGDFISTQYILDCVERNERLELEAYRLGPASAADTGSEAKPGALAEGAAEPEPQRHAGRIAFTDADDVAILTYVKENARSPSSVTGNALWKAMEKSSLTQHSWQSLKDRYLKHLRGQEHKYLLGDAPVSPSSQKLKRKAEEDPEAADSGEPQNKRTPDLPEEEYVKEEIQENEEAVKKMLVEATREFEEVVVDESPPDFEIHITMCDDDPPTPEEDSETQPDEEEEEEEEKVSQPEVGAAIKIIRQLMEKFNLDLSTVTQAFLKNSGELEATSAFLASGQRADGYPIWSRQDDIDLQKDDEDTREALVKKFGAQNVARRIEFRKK
UniProt Q6PCB7, sequence (Q6PCB7 whole entry, looked up): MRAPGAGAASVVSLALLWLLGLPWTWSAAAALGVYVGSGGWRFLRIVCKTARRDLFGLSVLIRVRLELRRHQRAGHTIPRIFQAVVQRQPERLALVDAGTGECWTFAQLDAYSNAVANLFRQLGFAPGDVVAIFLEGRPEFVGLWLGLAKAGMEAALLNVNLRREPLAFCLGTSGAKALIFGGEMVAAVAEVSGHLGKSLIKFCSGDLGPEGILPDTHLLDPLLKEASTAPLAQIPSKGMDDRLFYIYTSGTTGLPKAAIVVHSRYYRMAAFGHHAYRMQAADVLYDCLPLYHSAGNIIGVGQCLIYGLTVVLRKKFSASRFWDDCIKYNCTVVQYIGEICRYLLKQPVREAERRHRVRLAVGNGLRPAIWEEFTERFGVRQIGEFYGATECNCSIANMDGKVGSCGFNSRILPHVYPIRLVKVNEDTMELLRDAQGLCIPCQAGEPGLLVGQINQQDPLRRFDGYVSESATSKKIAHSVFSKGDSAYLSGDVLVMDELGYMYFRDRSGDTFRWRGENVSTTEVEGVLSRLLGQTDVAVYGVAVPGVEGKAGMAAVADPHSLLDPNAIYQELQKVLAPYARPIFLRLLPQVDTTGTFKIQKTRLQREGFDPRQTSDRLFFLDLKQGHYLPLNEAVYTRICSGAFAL
UniProt Q9UDY2, sequence (Q9UDY2 whole entry, looked up): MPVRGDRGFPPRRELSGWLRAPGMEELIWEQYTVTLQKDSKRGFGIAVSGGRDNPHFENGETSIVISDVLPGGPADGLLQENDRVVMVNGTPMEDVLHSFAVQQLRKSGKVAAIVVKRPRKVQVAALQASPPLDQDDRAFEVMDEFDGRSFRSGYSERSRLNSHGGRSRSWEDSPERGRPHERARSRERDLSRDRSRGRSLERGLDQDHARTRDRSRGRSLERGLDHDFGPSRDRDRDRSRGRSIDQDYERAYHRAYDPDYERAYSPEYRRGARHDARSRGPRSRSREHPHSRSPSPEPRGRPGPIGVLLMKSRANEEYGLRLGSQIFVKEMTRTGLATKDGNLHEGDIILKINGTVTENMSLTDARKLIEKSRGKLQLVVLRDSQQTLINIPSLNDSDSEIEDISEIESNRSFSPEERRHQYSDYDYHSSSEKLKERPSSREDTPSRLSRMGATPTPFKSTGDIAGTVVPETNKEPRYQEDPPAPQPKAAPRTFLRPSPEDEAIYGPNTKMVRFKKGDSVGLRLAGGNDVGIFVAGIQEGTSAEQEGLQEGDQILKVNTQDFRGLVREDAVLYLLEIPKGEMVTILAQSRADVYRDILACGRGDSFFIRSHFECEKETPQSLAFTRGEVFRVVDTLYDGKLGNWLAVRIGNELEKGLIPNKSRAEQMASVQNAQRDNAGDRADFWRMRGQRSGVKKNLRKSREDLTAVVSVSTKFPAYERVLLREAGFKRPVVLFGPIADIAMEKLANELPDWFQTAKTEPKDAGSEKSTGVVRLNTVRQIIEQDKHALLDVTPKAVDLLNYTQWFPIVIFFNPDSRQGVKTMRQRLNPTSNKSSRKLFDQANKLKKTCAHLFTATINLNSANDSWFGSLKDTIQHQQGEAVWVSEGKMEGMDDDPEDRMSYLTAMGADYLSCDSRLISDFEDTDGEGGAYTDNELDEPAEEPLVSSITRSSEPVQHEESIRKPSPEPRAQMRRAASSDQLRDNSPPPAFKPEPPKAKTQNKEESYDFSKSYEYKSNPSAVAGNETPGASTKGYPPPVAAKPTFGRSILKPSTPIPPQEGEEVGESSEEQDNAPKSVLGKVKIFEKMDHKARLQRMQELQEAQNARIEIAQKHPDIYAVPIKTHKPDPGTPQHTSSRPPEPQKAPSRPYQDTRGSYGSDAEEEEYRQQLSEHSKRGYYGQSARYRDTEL
UniProt Q8WUH2, sequence (Q8WUH2 whole entry, looked up): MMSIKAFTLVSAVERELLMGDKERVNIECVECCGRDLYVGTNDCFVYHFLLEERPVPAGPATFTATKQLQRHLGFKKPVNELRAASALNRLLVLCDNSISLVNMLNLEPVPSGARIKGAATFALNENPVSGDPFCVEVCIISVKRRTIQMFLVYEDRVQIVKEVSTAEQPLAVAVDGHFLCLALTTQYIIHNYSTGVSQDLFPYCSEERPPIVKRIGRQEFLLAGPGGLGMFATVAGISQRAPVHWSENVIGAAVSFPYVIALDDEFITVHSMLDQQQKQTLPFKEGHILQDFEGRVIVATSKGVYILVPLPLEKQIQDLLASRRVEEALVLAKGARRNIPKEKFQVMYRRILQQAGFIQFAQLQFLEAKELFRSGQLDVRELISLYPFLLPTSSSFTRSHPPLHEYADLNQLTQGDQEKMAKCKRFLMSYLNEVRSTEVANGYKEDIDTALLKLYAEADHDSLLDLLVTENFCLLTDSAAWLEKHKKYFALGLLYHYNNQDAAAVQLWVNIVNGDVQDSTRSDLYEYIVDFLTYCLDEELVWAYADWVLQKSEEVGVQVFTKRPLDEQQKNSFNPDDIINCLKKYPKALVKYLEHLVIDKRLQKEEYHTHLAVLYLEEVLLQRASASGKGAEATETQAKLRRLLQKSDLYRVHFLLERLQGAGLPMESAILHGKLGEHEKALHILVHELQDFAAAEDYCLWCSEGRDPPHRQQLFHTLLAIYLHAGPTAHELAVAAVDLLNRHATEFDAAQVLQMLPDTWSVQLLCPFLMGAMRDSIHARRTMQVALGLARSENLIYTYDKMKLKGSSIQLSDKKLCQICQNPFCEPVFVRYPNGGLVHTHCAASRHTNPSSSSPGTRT
UniProt P27105, sequence (P27105 whole entry, looked up): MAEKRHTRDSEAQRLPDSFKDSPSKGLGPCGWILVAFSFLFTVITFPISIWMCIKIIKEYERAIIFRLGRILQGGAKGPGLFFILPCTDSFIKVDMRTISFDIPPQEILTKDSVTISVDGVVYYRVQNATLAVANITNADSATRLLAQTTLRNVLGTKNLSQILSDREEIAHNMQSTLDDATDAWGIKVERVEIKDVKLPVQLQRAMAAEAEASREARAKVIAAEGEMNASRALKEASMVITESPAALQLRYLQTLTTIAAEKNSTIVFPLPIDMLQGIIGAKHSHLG
UniProt Q6XR72, sequence (Q6XR72 whole entry, looked up): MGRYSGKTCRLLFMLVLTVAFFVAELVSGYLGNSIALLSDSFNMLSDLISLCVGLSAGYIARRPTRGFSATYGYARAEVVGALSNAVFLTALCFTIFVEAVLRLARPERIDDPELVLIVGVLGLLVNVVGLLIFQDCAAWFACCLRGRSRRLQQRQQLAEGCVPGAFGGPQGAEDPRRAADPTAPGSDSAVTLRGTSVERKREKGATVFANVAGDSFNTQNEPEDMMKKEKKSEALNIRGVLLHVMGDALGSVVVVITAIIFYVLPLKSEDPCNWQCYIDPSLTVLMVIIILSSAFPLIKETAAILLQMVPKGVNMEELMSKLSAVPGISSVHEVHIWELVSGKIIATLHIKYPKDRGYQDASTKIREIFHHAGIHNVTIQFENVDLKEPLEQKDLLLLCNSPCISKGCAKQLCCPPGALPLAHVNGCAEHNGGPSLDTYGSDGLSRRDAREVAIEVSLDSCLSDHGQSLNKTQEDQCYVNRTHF
UniProt P56962, sequence (P56962 whole entry, looked up): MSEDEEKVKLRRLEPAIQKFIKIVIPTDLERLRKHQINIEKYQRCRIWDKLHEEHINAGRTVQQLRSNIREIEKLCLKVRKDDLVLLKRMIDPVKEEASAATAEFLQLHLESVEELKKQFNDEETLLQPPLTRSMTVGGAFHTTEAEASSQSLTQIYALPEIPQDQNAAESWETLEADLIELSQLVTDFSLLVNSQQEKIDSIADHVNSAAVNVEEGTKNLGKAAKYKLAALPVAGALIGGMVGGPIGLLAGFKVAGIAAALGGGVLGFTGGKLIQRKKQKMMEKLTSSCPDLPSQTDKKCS
UniProt P78382, sequence (P78382 whole entry, looked up): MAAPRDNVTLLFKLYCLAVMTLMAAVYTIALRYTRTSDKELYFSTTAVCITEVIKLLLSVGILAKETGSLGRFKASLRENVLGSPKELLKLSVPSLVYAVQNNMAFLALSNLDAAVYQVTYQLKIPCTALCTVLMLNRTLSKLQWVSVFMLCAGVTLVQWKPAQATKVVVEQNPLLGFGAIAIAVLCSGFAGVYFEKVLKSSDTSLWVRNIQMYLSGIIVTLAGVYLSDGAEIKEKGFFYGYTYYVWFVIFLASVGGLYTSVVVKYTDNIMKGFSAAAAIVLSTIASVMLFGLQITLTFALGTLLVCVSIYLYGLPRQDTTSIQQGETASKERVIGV

Row | Target | log2 fold change
1 | SPPL2B (UniProt Q8TCT7) | 0.041
2 | STK4 (UniProt Q13043) | 0.002
3 | SMG1 (UniProt Q96Q15) | 0.012
4 | STK38L (UniProt Q9Y2H1) | -0.577
5 | TGFBRAP1 (UniProt Q8WUH2) | 0.33
6 | SLC9A6 isoform 2 (UniProt Q92581) | -0.056
7 | SLC35A1 (UniProt P78382) | -0.049
8 | TFR2 (UniProt Q9UP52) | -0.018
9 | TERF2IP (UniProt Q9NYB0) | 0.038
10 | SUGP1 (UniProt Q8IWZ8) | -0.023
11 | SURF1 (UniProt Q15526) | -0.04
12 | STARD7 (UniProt Q9NQZ5) | -0.01
13 | STEAP3 isoform 2 (UniProt Q658P3) | 0.013
14 | ST6GAL1 (UniProt P15907) | 0.041
15 | SPIRE1 (UniProt Q08AE8) | 0.008
16 | SLC27A1 (UniProt Q6PCB7) | 0.001
17 | SPG21 (UniProt Q9NZD8) | 0.014
18 | SRP72 (UniProt O76094) | 0.104
19 | SLC38A7 (UniProt Q9NVC3) | 0.205

Row | Target | log2 fold change
20 | SLK isoform 2 (UniProt Q9H2G2) | 0.005
21 | TIPRL (UniProt O75663) | -0.007
22 | STX17 (UniProt P56962) | 0.037
23 | STIM1 (UniProt Q13586) | -0.036
24 | SLC30A10 (UniProt Q6XR72) | -0.014
25 | STK25 (UniProt O00506) | 0.015
26 | SNUPN (UniProt O95149) | -0.026
27 | SLC7A6 (UniProt Q92536) | -0.02
28 | SMAD9 (UniProt O15198) | -0.087
29 | TJP2 isoform 7 (UniProt Q9UDY2) | 0.032
30 | SLC30A7 (UniProt Q8NEW0) | -0.098
31 | STOM (UniProt P27105) | -0.054
32 | STAT5B (UniProt P51692) | 0.121
33 | SPCS2 (UniProt Q15005) | -0.047
34 | SMAP2 (UniProt Q8WU79) | 0.048
35 | TIAL1 isoform 2 (UniProt Q01085) | -0.05
36 | STAT6 (UniProt P42226) | 0.054
37 | SLC6A6 (UniProt P31641) | -0.186
38 | SRSF2 (UniProt Q01130) | 0.01

These targets were tested with CC(C)(O)CC(=O)NCCn1ccc2ncnc(Nc3ccc(Oc4cccc(C(F)(F)F)c4)c(Cl)c3)c21 in the same assay as above.
Procedure, shortened: as §1

Row | Target | log2 fold change
39 | SPPL2B (UniProt Q8TCT7) | 0.179
40 | STK4 (UniProt Q13043) | -0.018
41 | SMG1 (UniProt Q96Q15) | 0.002
42 | STK38L (UniProt Q9Y2H1) | -0.035
43 | TGFBRAP1 (UniProt Q8WUH2) | -0.108
44 | SLC9A6 isoform 2 (UniProt Q92581) | -0.02
45 | SLC35A1 (UniProt P78382) | -0.056
46 | TFR2 (UniProt Q9UP52) | 0.037
47 | TERF2IP (UniProt Q9NYB0) | 0.034
48 | SUGP1 (UniProt Q8IWZ8) | -0.003
49 | SURF1 (UniProt Q15526) | 0.036
50 | STARD7 (UniProt Q9NQZ5) | -0.051
51 | STEAP3 isoform 2 (UniProt Q658P3) | -0.087
52 | ST6GAL1 (UniProt P15907) | 0.058
53 | SPIRE1 (UniProt Q08AE8) | 0.073
54 | SLC27A1 (UniProt Q6PCB7) | 0.117
55 | SPG21 (UniProt Q9NZD8) | 0.043
56 | SRP72 (UniProt O76094) | -0.121
57 | SLC38A7 (UniProt Q9NVC3) | -0.085

Row | Target | log2 fold change
58 | SLK isoform 2 (UniProt Q9H2G2) | -0.216
59 | TIPRL (UniProt O75663) | -0.065
60 | STX17 (UniProt P56962) | -0.063
61 | STIM1 (UniProt Q13586) | -0.067
62 | SLC30A10 (UniProt Q6XR72) | -0.079
63 | STK25 (UniProt O00506) | -0.039
64 | SNUPN (UniProt O95149) | -0.045
65 | SLC7A6 (UniProt Q92536) | -0.301
66 | SMAD9 (UniProt O15198) | -0.022
67 | TJP2 isoform 7 (UniProt Q9UDY2) | -0.061
68 | SLC30A7 (UniProt Q8NEW0) | -0.075
69 | STOM (UniProt P27105) | 0.004
70 | STAT5B (UniProt P51692) | -0.401
71 | SPCS2 (UniProt Q15005) | -0.016
72 | SMAP2 (UniProt Q8WU79) | -0.039
73 | TIAL1 isoform 2 (UniProt Q01085) | 0.001
74 | STAT6 (UniProt P42226) | -0.128
75 | SLC6A6 (UniProt P31641) | -0.033
76 | SRSF2 (UniProt Q01130) | 0.055
